Measured values published in PubChem BioAssay AID488969 (Vanderbilt High Throughput Screening Facility, 2010).
In all, about 110,000 compounds were measured (“z-score”: median about -0.1, highest 2% from about 2 on). Shown is part of a subset that was picked to be rich in the highest values. Active and inactive are the calls of the source.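 How the source made its calls: active means z-score in the third read window above 3 or below -3; inactive means the rest.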

molecular target: Metabotropic glutamate receptor 8 (Rattus norvegicus) (UniProt P70579); assay: mGluR8 Gi/Go-coupled signaling modulation – cell-based, rat, thallium flux, HTS, primary screen (AID 488969); conditions: HEK293 rat mGluR8, GIRK (G protein-gated inwardly rectifying potassium channel) thallium flux, FluoZin2; at 10 µM; stronger effect = higher value; submaximal glutamate (EC20) added with thallium
Sequence (P70579 whole entry, looked up): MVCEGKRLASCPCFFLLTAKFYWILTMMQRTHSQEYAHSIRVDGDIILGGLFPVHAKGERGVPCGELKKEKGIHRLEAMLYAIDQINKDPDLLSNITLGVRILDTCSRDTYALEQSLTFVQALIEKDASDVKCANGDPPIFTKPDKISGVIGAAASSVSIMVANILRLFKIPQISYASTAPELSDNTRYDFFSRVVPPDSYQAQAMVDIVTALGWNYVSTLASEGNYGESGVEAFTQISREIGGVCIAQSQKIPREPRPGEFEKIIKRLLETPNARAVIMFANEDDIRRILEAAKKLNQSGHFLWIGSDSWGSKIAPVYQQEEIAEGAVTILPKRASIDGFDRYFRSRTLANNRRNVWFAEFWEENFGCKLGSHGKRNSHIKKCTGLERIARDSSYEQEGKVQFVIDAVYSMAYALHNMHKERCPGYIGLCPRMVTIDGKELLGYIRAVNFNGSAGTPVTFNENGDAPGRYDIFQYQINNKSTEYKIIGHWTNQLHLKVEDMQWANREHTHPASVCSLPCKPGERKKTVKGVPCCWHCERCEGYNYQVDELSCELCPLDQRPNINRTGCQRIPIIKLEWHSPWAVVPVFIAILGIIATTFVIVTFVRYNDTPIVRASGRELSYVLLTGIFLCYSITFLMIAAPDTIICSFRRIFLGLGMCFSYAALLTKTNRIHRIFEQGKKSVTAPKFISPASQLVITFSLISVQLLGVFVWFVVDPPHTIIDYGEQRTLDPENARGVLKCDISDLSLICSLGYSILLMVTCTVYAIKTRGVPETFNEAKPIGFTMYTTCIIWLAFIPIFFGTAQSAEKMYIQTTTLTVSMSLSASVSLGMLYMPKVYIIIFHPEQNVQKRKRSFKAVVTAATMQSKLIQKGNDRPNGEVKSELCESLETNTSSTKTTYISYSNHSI

Structure (SMILES) | z-score
COc1ccc(S(=O)(=O)NC(C(C)C)C(C)C)cc1OC | 0.101
COc1cc(C(=O)Nc2nnc(C)s2)cc(OC)c1OC | 0.381
CC(C)(C)c1ccc(S(=O)(=O)NC(Cc2ccccc2)C(=O)O)cc1 (stereo unspecified) | 0.161
CC(C)c1ccccc1NC(=S)NN(Cc1ccccc1)c1ccccc1 | -0.164
CNCCCC1Sc2ccccc2Oc2ccccc21 (stereo unspecified) | 2.85
Cc1ccc(NC(=O)C2CC(=O)OC23CCOC(C)(C)C3)cc1 (stereo unspecified) | -0.427
CC(C)c1ccc(-c2noc(C3CCCN(C(=O)c4ccc(F)cc4F)C3)n2)cc1 (stereo unspecified) | -0.983
COc1ccccc1N(CC(=O)Nc1ccccc1C(=O)NC(C)C)S(C)(=O)=O | -0.955
CCOC(=O)c1cnn2c(C)cc(-c3ccc(F)cc3)nc12 | -0.151
Nc1ncnc(Nc2ccc(F)cc2)n1 | 0.0495
COc1ccc(S(=O)(=O)N(C)CC(=O)Nc2ccccc2OC)cc1 | -0.484
O=c1c2ccccc2nc(CSc2ncnc3nc[nH]c23)n1-c1cccc(C(F)(F)F)c1 | -0.256
CCOC(=O)CCC(=O)N1CCOCCOCCN(C(=O)CCC(=O)OCC)CCOCC1 | -0.107
O=C(NCC1(c2ccccc2)CCCC1)c1ccc(Br)o1 | -0.309
O=C(Nc1ccc(Br)c(C(F)(F)F)c1)c1ccccc1 | 0.42
COc1ccc(-c2nc(N)nc(C)c2Oc2ccccc2Br)c(O)c1 | -0.381
Cc1nc(NC(=S)NC(=O)c2cccs2)sc1C(=O)N(C)C | -0.329
CC(C)OC(=O)c1c(NC(=O)c2ccco2)sc2c1CCCCC2 | -0.501
O=C1N=C(N2CCOCC2)S/C1=C\c1ccc(-c2ccccc2Cl)o1 | -0.0639
COc1cc(OC)c2nc(C)c3c(c2c1)N(c1ccc(O)cc1)CC3 | 3.3 (active)
CC1CCCN(C(=O)CSCC(=O)Nc2nc(-c3cccs3)cs2)C1 (stereo unspecified) | 0.503
Cc1ccc(C2CC2C(=O)NN)cc1 (stereo unspecified) | -0.033
COc1cccc(N(C(=O)Cn2nnc(-c3ccc(C)o3)n2)C(C(=O)NC(C)(C)C)c2cccs2)c1 (stereo unspecified) | 0.439
CC(C)(NC(=O)N1CCOCC1)c1cccc(C(C)(C)NC(=O)N2CCOCC2)c1 | -0.126

Structure (SMILES) | z-score
O=C(O)CCn1c(SCc2ccccc2)nc2ccccc21 | -0.0963
Cc1ccccc1Nc1nc(N)nc(CSc2nc3ccccc3c(=O)n2C)n1 | 0.919
c1ccc(CNn2c(N3CCOCC3)nc3ccccc32)cc1 | 0.241
Cc1ccc(C)c(NC(=O)Cc2csc(-c3ccccc3)n2)c1 | -0.0885
COn1c2c(c3c4no[n+]([O-])c4ccc31)CCCC2 | -0.414
Cc1cccc(-n2ncc3c(NCc4cccs4)ncnc32)c1 | -0.705
CCCn1c(=O)[nH]c2ccccc21 | -0.219
Cc1ccccc1C(=O)NNC(=S)NC(=O)c1ccccc1 | 3.78 (active)
COc1ccc(C(=S)N2CCCCCC2)cc1 | -0.075
Cc1c(NC(=O)c2cnn3c(C(F)(F)F)cc(-c4ccco4)nc23)c(=O)n(-c2ccccc2)n1C | 0.95
CCOc1ccc2nc(/N=C/c3c(C)[nH]n(-c4ccccc4)c3=O)sc2c1 | 13.8 (active)
CCOC(=O)c1c(C)[nH]c(=S)c(C#N)c1-c1ccc(Cl)cc1 | 3.4 (active)
CC(C)C(=O)Nc1nc2c(ncn2C2CC(O)C(CO)O2)c(=O)[nH]1 (stereo unspecified) | -0.334
OCCNc1ncnc2c1ncn2Cc1ccccc1 | -0.662
COc1ccc(OC)c(S(=O)(=O)NCc2csc(-c3ccccc3)n2)c1 | -0.245
CC1CCN(C(=O)CSc2nnc(CNC(=O)c3ccco3)o2)CC1 | 2.28
CCOc1cc(CNCCSc2nnnn2C)cc(Br)c1OCc1ccc(F)cc1 | 0.297
CC(=O)c1ccc(Cc2ncc(C(F)(F)F)cc2Cl)s1 | -0.823
Cc1nn(-c2cccc(Cl)c2)c2c1C(c1cccnc1)C(C#N)=C(N)O2 (stereo unspecified) | 0.0248
CCn1nnc(-c2ccccc2NC(=O)c2cc(OC)c(OC)c(OC)c2)n1 | -1.03
CC12CC3CC(C)(C1)CC(C(=O)NC(=S)N1CCCCC1)(C3)C2 | 8.62 (active)
CN(C)S(=O)(=O)N1CCN(C(=O)N(c2ccccc2)c2ccccc2)CC1 | -0.395
O=C(NCc1ccccn1)c1c(Cl)cccc1Cl | 0.0849
CCOC(=O)C1(C(=O)OCC)CC1c1ccccc1 (stereo unspecified) | -0.0513

Structure (SMILES) | z-score
C=CCn1c(SCC(=O)Nc2sccc2C(N)=O)nc2sc(CC)cc2c1=O | -1.15
CCCN(CCC)C(=S)NC(=O)c1ccc(Cl)cc1Cl | 14.4 (active)
CCOC(=O)c1cnc2c(C)c(Cl)ccc2c1Nc1ccc(S(=O)(=O)Nc2ncccn2)cc1 | 9.28 (active)
Cc1ccc(C(=O)N/C(=C/c2ccco2)C(=O)Nc2cccc(C)c2)cc1 | -0.287
CC12CC3CC(C)(C1)CC(C(=O)NC(=S)N1CCOCC1)(C3)C2 | 3.1 (active)
O=C(CC12CC3CC(CC(C3)C1)C2)NC(=S)N1CCCCC1 | 2.58
CC(=O)c1ccc(N2CCN(C(=O)CCCn3c(=S)[nH]c4cc5c(cc4c3=O)OCO5)CC2)cc1 | 2.56
CCC1(C)Cc2c(sc3nc(SC)n(Cc4ccccc4)c(=O)c23)CO1 (stereo unspecified) | -0.216
O=C1/C(=C/c2ccccc2)Nc2ccccc21 | -0.773
CCc1ccccc1N(CC(=O)O)S(C)(=O)=O | 0.424
COc1cccc(C(=O)N2CCN(S(=O)(=O)Cc3ccccc3)CC2)c1OC | 1.15
O=C(O)C1[C@H]2C(=O)N(C3CCCC3)C[C@]23C=C[C@H]1O3 (stereo partly specified) | 0.231
CC(C)Cc1nc(N2CCOCC2)c(C#N)c2c1COC(C)(C)C2 | 2.42
COc1ccc(CN(CCC#N)C(=S)NC(=O)c2ccccc2)cc1 | 4.49 (active)
Cc1c(C2Nc3ccccc3NC3=C2C(=O)CC(C)(C)C3)cnn1C (stereo unspecified) | 4.64 (active)
COc1cc(C(=O)NCc2cn3ccsc3n2)cc(OC)c1OC | -0.0269
CC1CCC(NC(=O)Cn2cc3c(n2)CCCC3)CC1 (stereo unspecified) | 2.79
Cc1ccc2c(c1)c1c(n2CC(O)Cn2nc(C)c(Br)c2C)CCCC1 (stereo unspecified) | 0.191
Cc1ccnc(N2CCC(C(=O)NNC(=O)COc3cccc4ccccc34)CC2)n1 | 0.336
CC1CCCN(Cc2cccc(Oc3ccccc3)c2)C1 (stereo unspecified) | 6.29 (active)
C/C=C/c1ccc(OCCCNC2CCCC2)c(OC)c1 | 1.24
COc1ccc2cc(C(=O)Nc3ccc(F)cc3)sc(=O)c2c1OC | 0.534
O=C(c1ccc2snnc2c1)N1CCN(c2ccccn2)CC1 | -0.329
N/C(COc1cccc(C(F)(F)F)c1)=N\NC(=O)c1cccnc1Oc1ccccc1 | -0.285

Structure (SMILES) | z-score
O=C(NN=C1c2ccccc2-c2ccccc21)c1cccc(Br)c1 | 4.19 (active)
O=C(CN1CCCCCCC1)N/N=C/c1ccc(F)c(F)c1 | -0.563
CC1=C(C(=O)OCC2CCCO2)C(c2ccc(C)o2)C2=C(CC(c3ccc(N(C)C)cc3)CC2=O)N1 (stereo unspecified) | -0.22
NC1=NC2(CCCCC2)N(c2cccc(Cl)c2)C(N)=N1 | 0.453
O=C(NCCCN1CCOCC1)c1ccc(CS(=O)(=O)c2ccc(Br)cc2)o1 | -0.0398
CCOc1ccc(C(CC(=O)O)NC(=O)c2sc3ccccc3c2Cl)cc1 (stereo unspecified) | -0.958
O=C(CSc1nc(-c2ccccc2)c(-c2ccccc2)[nH]1)NCc1ccco1 | -0.317
O=C(/C=C/N1CCOCC1)c1ccc(-c2ccccc2)cc1 | -0.364
CCCC(=O)C1=C(O)C(C(=O)OC)C(C)(C)CC1=NC(C)(C)C (stereo unspecified) | -0.418
O=C(CCNC(=O)Cn1ccc2ccccc2c1=O)NCCN1CCN(c2cccc(Cl)c2)CC1 | -0.463
CCOC(=O)CC12CN3CN(C1)CC(CC(=O)OCC)(C3)C2=O | -0.0089
CCCC(=O)n1nc(-c2cccnc2)nc1N | 0.575
Cc1ccccc1-c1noc(-c2ccc(Cl)cc2)n1 | -0.0855
CC(C)(C)C1CCC(OC(=O)c2ccncc2)CC1 (stereo unspecified) | 0.0808
CCCN(CCC)C(=O)c1ccccc1C(=O)N(CCC)CCC | -0.328
Cc1nnc(SCC(=O)N2c3ccccc3C(C)(c3ccc(Cl)cc3)CC2(C)C)s1 (stereo unspecified) | 0.227
CCOc1ccc(S(=O)(=O)Nc2ccccc2C(=O)N/N=C/c2c(OC)ccc3ccccc23)cc1 | -0.58
CCOC(=O)CN1C(c2ccccc2O)Nc2ccc(Br)cc2C1c1ccccc1 (stereo unspecified) | -0.45
CC12CN(C(=O)c3ccccc3)C3(C#N)CC1CCC23C (stereo unspecified) | 0.729
C/C(CC1CC2=C(CC1(C)C)C(C)(C)CCC2)=N\NC(N)=S (stereo unspecified) | 0.599
CC(=O)NS(=O)(=O)c1ccc(NC(=O)COc2ccc(C(=O)c3ccccc3)cc2)cc1 | 0.359
CC1(C)Cc2ccccc2C(/C(=N\Nc2cccc(Cl)c2)C(N)=O)=N1 | 3.23 (active)
COc1cc(/C=N/NC(=O)C(=O)Nc2ccccn2)ccc1O | -0.198
CCC1CCCCN1c1cc(C)nc2cc(-c3cccc(C)c3)nn12 (stereo unspecified) | -0.0418

Structure (SMILES) | z-score
COCCCNC(=O)c1ccc(N2CCCC2)c(NS(=O)(=O)c2ccc(C)cc2)c1 | 0.547
CCCCOC(=O)Nc1ccc(S(=O)(=O)Nc2ccc([N+](=O)[O-])cc2)cc1 | 0.51
Cc1nn(C)c(C)c1CNC(=O)c1nn2c(c1Cl)NC(c1cccs1)CC2C(F)(F)F (stereo unspecified) | -0.0188
Cc1cc(C(=O)CSc2nnc(-c3ccncc3)n2-c2ccccc2)c(C)n1C | 4.58 (active)
Cc1ccc(Cl)c(OCC(=O)Nc2sc(C)c(C)c2C#N)c1 | 0.877
O=C(CSc1ccc(Cl)cc1)N1CCN(c2ncc(C(F)(F)F)cc2Cl)CC1 | -0.0561
CC1Cc2nc(SCC(=O)N3CCN(c4ccccc4)CC3)n(CCc3ccccc3)c(=O)c2S1 (stereo unspecified) | -1.13
Cc1ccc(OCC(=O)Nc2ccc(S(=O)(=O)Nc3onc(C)c3C)cc2)cc1 | 0.0571
O=C(NCc1ccco1)c1cnn2c(C(F)(F)F)cc(-c3ccccc3)nc12 | -0.67
C=CCOn1c(=O)c(-c2cccs2)[n+]([O-])c2ccccc21 | 3.49 (active)
Cc1cc(C)nc(/N=C(\N)Nc2ccc(F)c([N+](=O)[O-])c2)n1 | -0.14
COCCCNC(=O)c1ccc2c(=O)n(CC3CCCO3)c(=S)[nH]c2c1 (stereo unspecified) | 0.247
CCCCNC(=O)Nc1ccccc1C(=O)NCc1ccco1 | 0.486
O=c1cc(O)c2sc3nc(-c4ccccc4)cc(C(F)(F)F)c3c2[nH]1 | -1.89
N#Cc1ccccc1NC(=O)c1ccccc1OCC(=O)Nc1ccc2c(c1)oc1ccccc12 | -0.362
COc1ccc(/C=C2\CCn3c2nc2cc(C(=O)O)ccc2c3=O)cc1O | -0.197
Cc1nn(C)c(C)c1/C=C(\C#N)C(N)=O | -0.273
CCOC(=O)/C(C#N)=C\C1=C(N2CCCC2)CC(C)(C)OC1 | 0.457
CCOC(=O)C1CCN(C(=O)NC23CC4CC(CC(C4)C2)C3)CC1 | 3.31 (active)
O=[N+]([O-])c1cc(/C=N/Nc2nc(N3CCOCC3)nc(N3CCOCC3)n2)ccc1Cl | -0.222
